The whole screen tested about 5,500 compounds, of which about 2,000 (36%) were called active. Inconclusive results (about 18%) are left out. Rule as the data show it: active = normalized growth mostly below about 0.91 (no sharp cut-off); inconclusive = no clear call, values can overlap the other calls; inactive = mostly above about 0.92. Some of the results follow.
Assay: chemical genetic growth profiling, strain panel (AID 1159580);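 also: tested at 20 µM; growth read once vehicle control cultures reached saturation at 30 °C; 1 = growth at the plate median or of vehicle wells; lower values mean less growth of the strain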
Conditions: growth OD

Measured: normalized growth

CC(=O)[O][Hg][c]1ccccc1
active: S. cerevisiae deletion strains, locus YJR066W, strain TOR1, hits give low values 0.00688 | S. cerevisiae deletion strains, locus YJR075W, strain HOC1, hits give low values 0.0645 | S. cerevisiae deletion strains, locus YKL009W, strain mrt4, hits give low values 0.0761 | S. cerevisiae deletion strains, locus YKL068W, hits give low values 0.0552 | S. cerevisiae deletion strains, locus YKL085W, strain MDH1 (second series), hits give low values 0.0536 | S. cerevisiae deletion strains, locus YKL085W, strain MDH1, hits give low values 0.0536 | S. cerevisiae deletion strains, locus YKL160W, strain elf1, hits give low values 0.0629 | S. cerevisiae deletion strains, locus YKL190W, strain CNB1, hits give low values 0.0488 | S. cerevisiae deletion strains, locus YKR001C, strain vps1, hits give low values 0.0636 | S. cerevisiae deletion strains, locus YKR026C, strain gcn3, hits give low values 0.0658 | S. cerevisiae deletion strains, locus YKR091W, strain srl3, hits give low values 0.0596 | S. cerevisiae deletion strains, locus YLL001W, strain dnm1, hits give low values 0.0611 | S. cerevisiae deletion strains, locus YLL026W, hits give low values 0.0582 | S. cerevisiae deletion strains, locus YLL041C, strain sdh2, hits give low values 0.0595 | S. cerevisiae deletion strains, locus YLR027C, strain aat2, hits give low values 0.0573 | S. cerevisiae deletion strains, locus YLR039C, strain RIC1, hits give low values 0.0904 | S. cerevisiae deletion strains, locus YLR058C, strain SHM2, hits give low values 0.0508 | S. cerevisiae deletion strains, locus YLR102C, strain apc9, hits give low values 0.0618 | S. cerevisiae deletion strains, locus YLR113W, strain HOG1, hits give low values 0.158 | S. cerevisiae deletion strains, locus YLR221C, strain rsa3, hits give low values 0.0629 | S. cerevisiae deletion strains, locus YLR258W, strain gsy2, hits give low values 0.0604 | S. cerevisiae deletion strains, locus YLR262C, strain YPT6 (second series), hits give low values 0.0742 | S. cerevisiae deletion strains, locus YLR262C, strain YPT6, hits give low values 0.103 | S. cerevisiae deletion strains, locus YLR268W, strain sec22, hits give low values 0.0681 | S. cerevisiae deletion strains, locus YLR320W, strain mms22, hits give low values 0.0826 | S. cerevisiae deletion strains, locus YLR330W, strain CHS5, hits give low values 0.0544 | S. cerevisiae deletion strains, locus YLR342W, strain FKS1 (second series), hits give low values 0.0755 | S. cerevisiae deletion strains, locus YLR342W, strain FKS1, hits give low values 0.0633 | S. cerevisiae deletion strains, locus YLR357W, strain rsc2, hits give low values 0.127 | S. cerevisiae deletion strains, locus YLR370C, strain arc18, hits give low values 0.0626 | S. cerevisiae deletion strains, locus YLR371W, strain rom2, hits give low values 0.0637 | S. cerevisiae deletion strains, locus YLR384C, strain iki3, hits give low values 0.0624 | S. cerevisiae deletion strains, locus YLR418C, strain cdc73, hits give low values 0.0951 | S. cerevisiae deletion strains, locus YML016C, strain PPZ1, hits give low values 0.0524 | S. cerevisiae deletion strains, locus YML032C, strain rad52, hits give low values 0.0836 | S. cerevisiae deletion strains, locus YML120C, strain ndi1, hits give low values 0.0619 | S. cerevisiae deletion strains, locus YML124C, strain tub3, hits give low values 0.0593 | S. cerevisiae deletion strains, locus YMR058W, strain fet3, hits give low values 0.0602 | S. cerevisiae deletion strains, locus YMR078C, strain ctf18, hits give low values 0.0736 | S. cerevisiae deletion strains, locus YMR125W, strain sto1, hits give low values 0.0779 | S. cerevisiae deletion strains, locus YMR129W, hits give low values 0.0611 | S. cerevisiae deletion strains, locus YMR205C, strain PFK2, hits give low values 0.0858 | S. cerevisiae deletion strains, locus YMR223W, strain ubp8, hits give low values 0.0679 | S. cerevisiae deletion strains, locus YMR231W, strain pep5, hits give low values 0.0683 | S. cerevisiae deletion strains, locus YMR263W, strain SAP30, hits give low values 0.0622 | S. cerevisiae deletion strains, locus YMR307W, strain GAS1, hits give low values 0.119 | S. cerevisiae deletion strains, locus YNL067W, strain RPL9B, hits give low values 0.0529 | S. cerevisiae deletion strains, locus YNL071W, strain lat1, hits give low values 0.0614 | S. cerevisiae deletion strains, locus YNL128W, strain TEP1, hits give low values 0.0633 | S. cerevisiae deletion strains, locus YNL153C, strain GIM3, hits give low values 0.0495 | S. cerevisiae deletion strains, locus YNL183C, strain NPR1, hits give low values -0.000716 | S. cerevisiae deletion strains, locus YNL209W, strain ssb2, hits give low values 0.0586 | S. cerevisiae deletion strains, locus YNL233W, strain BNI4, hits give low values 0.0544 | S. cerevisiae deletion strains, locus YNL248C, strain rpa49, hits give low values 0.0785 | S. cerevisiae deletion strains, locus YNL250W, strain rad50, hits give low values 0.0635 | S. cerevisiae deletion strains, locus YNL271C, strain bni1, hits give low values 0.0615 | S. cerevisiae deletion strains, locus YNL298W, strain CLA4, hits give low values 0.0614 | S. cerevisiae deletion strains, locus YNL307C, strain MCK1, hits give low values 0.0689 | S. cerevisiae deletion strains, locus YNL322C, strain KRE1 (second series), hits give low values 0.0671 | S. cerevisiae deletion strains, locus YNL322C, strain KRE1, hits give low values 0.0528 | S. cerevisiae deletion strains, locus YNR049C, strain mso1, hits give low values 0.0595 | S. cerevisiae deletion strains, locus YNR052C, strain pop2, hits give low values 0.0629 | S. cerevisiae deletion strains, locus YOL006C, strain TOP1, hits give low values 0.102 | S. cerevisiae deletion strains, locus YOL147C, strain pex11, hits give low values 0.058 | S. cerevisiae deletion strains, locus YOR001W, strain rrp6, hits give low values 0.0684 | S. cerevisiae deletion strains, locus YOR061W, strain CKA2, hits give low values 0.0465 | S. cerevisiae deletion strains, locus YOR069W, strain VPS5, hits give low values 0.0482 | S. cerevisiae deletion strains, locus YOR070C, strain gyp1, hits give low values 0.0606 | S. cerevisiae deletion strains, locus YOR080W, strain dia2, hits give low values 0.0661 | S. cerevisiae deletion strains, locus YOR083W, strain WHI5, hits give low values 0.0628 | S. cerevisiae deletion strains, locus YOR106W, strain vam3, hits give low values 0.0631 | S. cerevisiae deletion strains, locus YOR136W, strain idh2, hits give low values 0.0713 | S. cerevisiae deletion strains, locus YOR144C, strain elg1, hits give low values 0.0581 | S. cerevisiae deletion strains, locus YOR184W, strain ser1, hits give low values 0.073 | S. cerevisiae deletion strains, locus YOR231W, strain MKK1, hits give low values 0.132 | S. cerevisiae deletion strains, locus YOR265W, strain rbl2, hits give low values 0.0563 | S. cerevisiae deletion strains, locus YOR270C, strain vph1, hits give low values 0.0933 | S. cerevisiae deletion strains, locus YOR290C, strain snf2, hits give low values 0.0699 | S. cerevisiae deletion strains, locus YOR316C, strain cot1, hits give low values 0.0597 | S. cerevisiae deletion strains, locus YPL051W, strain arl3, hits give low values 0.063 | S. cerevisiae deletion strains, locus YPL055C, strain LGE1, hits give low values 0.076 | S. cerevisiae deletion strains, locus YPL078C, strain atp4, hits give low values 0.0655 | S. cerevisiae deletion strains, locus YPL106C, strain sse1, hits give low values 0.1 | S. cerevisiae deletion strains, locus YPL240C, strain hsp82, hits give low values 0.0559 | S. cerevisiae deletion strains, locus YPL241C, strain CIN2, hits give low values 0.0515 | S. cerevisiae deletion strains, locus YPL256C, strain CLN2, hits give low values 0.132 | S. cerevisiae deletion strains, locus YPR119W, strain clb2, hits give low values 0.0616 | S. cerevisiae deletion strains, locus YPR141C, strain kar3, hits give low values 0.0673 | S. cerevisiae deletion strains, locus YPR163C, strain tif3, hits give low values 0.0707 | S. cerevisiae deletion strains, locus YPR167C, strain met16, hits give low values 0.0616 | S. cerevisiae deletion strains, strain wtn01, hits give low values 0.0633 | S. cerevisiae strains, strain wild type, hits give low values 0.0493

From PubChem BioAssay AID1159580 (chemical genetic matrix, 2015)
